A number with no mark means an inactive call. Active and inactive are the calls of the source. The call rests on the fitted dose curve; in most records, active means well fitted curve in the direction sought with a large enough effect in the repeat runs; inconclusive means weak or mixed curves; inactive means flat fitted curve, though single readings scatter.
Test: qHTS assay to test for compound auto fluorescence at 460 nm (blue) in HEK293 cells (AID 720678)
Conditions: blue autofluorescence 405/460 nm; series mostly up to 91.3 µM; fluorescence, % of triamterene: at the top concentration
Description: National Center for Advancing Translational Sciences [NCATS]
NIH Chemical Genomics Center [NCGC]
U.S. Environmental Protection Agency [EPA]
National Institutes of Environmental Health Sciences [NIEHS]
National Toxicology Program [NTP]
U.S. Food and Drug Administration [FDA]
Compound auto fluorescence often interferes with screening of the compound library against various biological targets and signaling pathways. Some of these compounds may have fluorophoric properties. Such properties may interfere with the assay outputs resulting in false positives and/or negatives. To decrease such complications and ensure the compound activities are relevant in terms of biological response, the Tox21 10K compound library was screened for auto fluorescence.
From the fluorophores used as reporter signals in our screening assays, the auto fluorescence equivalencies of compounds against three fluorophores have been evaluated: Triamterene, Fluorescein and Rose Bengal sodium for blue, green and red fluorescence, respectively. The fluorescence intensities were measured using Excitation/Emission wavelengths at 405/460nm, 485/535nm and 540/590nm for blue, green and red labels, respectively. This assay includes the blue fluorescence data.
Tox21 Assay Protocol Summary:
2,000 HEK293 cells in 5 uL of culture medium containing 10% dialyzed FBS per well were dispensed into black wall/clear bottom 1536-well plates using a Multidrop Combi Dispenser (Thermo Scientific). The assay plates were incubated for 4-5 hr at 37C to allow cell attachment to the well bottom, followed by the transfer of 23 nL compound or DMSO vehicle by a pintool work station (Kalypsys, San Diego, CA). After the assay plates were incubated overnight at 37C and 5% CO2, fluorescence intensities in the assay plates were measured by an Envision (PerkinElmer, Shelton, CT) plate reader using three labels for measuring blue, green and red fluorescence at […] 460, 535 and 590nm respectively.
On the % scale 0 is the no-effect control and ±100 the full control effect.

| SMILES | fluorescence, % of triamterene | Potency |
| --- | --- | --- |
| CNC(=O)O/N=C(\C)C(C)S(C)(=O)=O (stereo not given) | -0.105% [at 920 µM] |  |
| CC(=O)[O-].CC(=O)[O-].O.O.O.[Pb+2] | 0.0595% |  |
| O=S(=O)(NS(=O)(=O)C(F)(F)F)C(F)(F)F | 0.023% |  |
| CCCCC(CC)COC(=O)c1ccccc1C(=O)OCC(CC)CCCC (stereo not given) | -0.317% |  |
| [O-][Cl+3]([O-])([O-])O | -0.019% [at 95.7 µM] |  |
| Nc1ccc(N=Nc2ccccc2)cc1 | -1.15% |  |
| CC(=O)[O-].CC(=O)[O-].CC(=O)[O-].[Sb+3] | -0.0361% [at 3.72 µM] |  |
| COC(=O)c1cc(Oc2ccc(Cl)cc2Cl)ccc1[N+](=O)[O-] | 0.0023% |  |
| O.O.O.O.O.O.O.O=S(=O)([O-])[O-].[Co+2] |  | inactive |
| [O]=[Cr][O][Cr]=[O] | -0.0292% [at 95.7 µM] |  |
| COCCC#N | 0.0435% |  |
| COC(=O)/C=C(\C)OP(=O)(OC)OC | 0.0774% |  |
| CSSC | 0.126% [at 95.7 µM] |  |
| COP(=S)(NC(C)C)Oc1ccc(C)cc1[N+](=O)[O-] (stereo not given) | -0.0121% |  |
| [O]=[Cr](=[O])([OH])[O][Cr](=[O])(=[O])[OH] |  | inactive |
| O=C1C(Cl)=C(Cl)C(=O)C(Cl)=C1Cl |  | inactive |
| BrCC(Br)(Br)Br | -0.122% [at 95.7 µM] |  |
| CC(=O)[O-].CC(=O)[O-].CC(=O)[O-].[Cr+3] | 0.0097% |  |
| COP(=O)(OC)O/C(=C\Cl)c1cc(Cl)c(Cl)cc1Cl | -0.0394% |  |
| CCOP(=S)(OCC)Oc1cc(C)nc(N(CC)CC)n1 | -0.0531% |  |

| SMILES | fluorescence, % of triamterene | Potency |
| --- | --- | --- |
| CCN(CC)CCc1c[nH]c2ccccc12 | -0.0031% [at 95.7 µM] |  |
| CC(Cc1ccc(OCC(=O)O)cc1)NCC(O)c1csc(C(F)(F)F)n1 (stereo not given) | -0.206% |  |
| [Cl-].[Cl-].[Cl-].[Yb+3] | -0.0451% |  |
| CCOC(=O)Cc1ccccc1 | -0.0971% |  |
| CCCCn1cc[n+](C)c1 (tested in a mixture with another compound) | -0.0332% |  |
| CN1CCc2cc(Cl)c(O)cc2[C@H]2c3ccccc3CC[C@@H]21 | 0.144% [at 46 µM] |  |
| CN1C(=O)[C@@H](NC(=O)c2cc3ccccc3[nH]2)N=C(c2ccccc2)c2ccccc21 | -0.0087% [at 46 µM] |  |
| CNC(=O)/C=C(\C)OP(=O)(OC)OC | -0.0082% |  |
| Cc1cnc2c(C(=O)O)c(Cl)ccc2c1 | 0.133% |  |
| Cc1ccccc1OP(=O)(Oc1ccccc1C)Oc1ccccc1C | 0.0601% |  |
| CCCCc1ccccc1 | 0.0187% |  |
| CCCCN(CCCC)C(=S)[S-].CCCCN(CCCC)C(=S)[S-].[Ni+2] | -0.0417% [at 46 µM] |  |
| CCC[CH2][Sn]([CH2]CCC)([O]C(C)=O)[O]C(C)=O | 0.0037% |  |
| C=Cc1cccc(CCl)c1 | 0.0451% [at 203 µM] |  |
| Cc1cc2c3c(c1)C(c1ccccc1)=N[C@@H](NC(=O)c1ccncc1)C(=O)N3CC2 | -0.0972% |  |
| CC1CN1 (stereo not given) | 0.0752% |  |
| COc1ccc2c3c1O[C@H]1[C@H](O)CC[C@H]4[C@@H](C2)N(C)CC[C@@]341 | -0.0151% |  |
| CCC[CH2][Sn]([CH2]CCC)([CH2]CCC)[O][Sn]([CH2]CCC)([CH2]CCC)[CH2]CCC | -0.1% [at 3.72 µM] |  |
| CNC(=O)CSP(=O)(OC)OC | -0.107% |  |
| C[N+]1(C)[C@@H]2CC[C@H]1CC(OC(=O)C(CO)c1ccccc1)C2 (stereo not given in full) |  | inactive |

From PubChem BioAssay (Tox21)
